# High-throughput results as filed in PubChem.
# PERK inh – blocks human PERK kinase; Q9NZJ5; CHO PERK-DD fusion, SEAP luminescence translation reporter; inhibition, % at 5.6 µM; 220,000 tested, 0.17% active;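 active = inhibition above the mean inhibition of all tested compounds plus 3 SD, set separately per screening campaign, cut at about 2.9% in these data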;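 note: PERK kinase domain activated by AP20187 dimerizer at 100 nM; 0% = DMSO with dimerizer and 100% = rapamycin at 8.4 µM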
# PABP FP inh – PABP-poly(A) binding inhibition; P11940; PABP-poly(A) RNA binding, fluorescence polarization; calls only at 35 µM; 290,000 tested, 1% active; AID 2014;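 note: calls also rest on retests at 20 µM and on dose response follow-up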
# eIF4E 4G PPI – eIF4E/eIF4G interaction inhibition in translation initiation; TR-FRET eIF4E-eIF4GI(517-606) binding, 2 h; inhibition, % at 21.7 µM; 220,000 tested, 0.37% active; AID 782;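 active = inhibition above about 30%, limit read from the data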;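 note: 0% = full FRET control wells and 100% = background wells lacking eIF4GI fragment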
# eIF4H inh – inhibitors of RNA binding by human eIF4H; 290,000 tested, 0.94% active; inhibition, % at 35 µM; Q15056; eIF4H fluorescence polarization binding assay;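 note: calls also rest on retests at 20 µM and on dose response follow-up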
# PABP1 MLLE inh – blocks PAM2 peptide binding to the PABP1 MLLE domain; 360,000 tested, 0.36% active; GST-MLLE / FITC-PAM2 fluorescence polarization; P11940; inhibition, % at 20 µM; in the data active = inhibition above about 35%, passing the limit was not always enough;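 note: plate controls were DMSO wells with GST-MLLE for no effect and wells lacking GST-MLLE protein for full effect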
# Numbers without * were called inactive; i = inactive; u = inconclusive; x = not tested or not shown; + = active, no number. Compounds with a hit are over-represented: about 1.6% of the library has one in this group of screens. Unless noted, the rule behind the calls is not given here.
SMILES,PERK inh,PABP FP inh,eIF4E 4G PPI,eIF4H inh,PABP1 MLLE inh
O=C(NCC(=O)N1CCN(C(=O)c2ccccc2)CC1)c1ccc(Cl)cc1Cl,x,x,x,x,-1.0
Cc1cc(SCC(=O)NC(=O)NCc2ccco2)nc2c(C)cccc12,-0.6,+,4.2,51.1*,13.7
CC1=C(C(=O)N2CCOCC2)C(c2ccccc2F)NC(=O)N1 (centres undefined),0.1,i,3.0,0.7,5.6
O=C(CCNC(=O)c1ccc([N+](=O)[O-])cc1)NCc1cccs1,x,x,x,x,-7.4
N/C(=N\c1nc(C(F)(F)F)cc(=O)[nH]1)Nc1ccc(Cl)cc1,0.6,i,1.4,-5.9,x
COc1ccc(/C=N/NC(=O)CSc2n[nH]c(=O)[nH]c2=O)cc1,0.0,i,-1.0,-8.6,-1.8
CCSc1ccc2nnc(-c3cccc(F)c3)n2n1,0.3,i,55.6*,1.8,-12.4
Cc1cccc(NC(=O)CN2CCN(C(=O)C3CCCO3)CC2)c1C (centres undefined),x,i,x,-5.2,12.3
O=C(Nc1ccc(S(=O)(=O)Nc2nccs2)cc1)c1nn(-c2ccc(F)cc2)ccc1=O,x,+,x,79.9*,6.4
COc1ccc(O)c(/C=C(\C#N)C(=O)Nc2cccnc2)c1,0.3,i,37.1*,5.7,-77.0
O=C(N/N=C/c1ccncc1)c1ccccn1,x,i,x,-6.4,0.4
O=C(O)c1cc2ncc(CCO)cn2n1,-0.3,i,3.9,12.6,8.2
O=C(/C=C/c1ccco1)Nc1ccccc1C(=O)O,1.3,+,7.6,94.7,16.1
Cc1cc(C)nc(Nc2nc(=O)c3ccccc3s2)n1,0.5,i,-1.3,6.6,38.2*
COc1ccc(C(=O)C[n+]2ccc3ccccc3c2C)cc1,-1.4,+,-0.8,90.6*,5.5
O=C(COC(=O)C1CCN(S(=O)(=O)c2cc([N+](=O)[O-])ccc2Cl)CC1)Nc1ncc(Cl)cc1Cl,1.0,+,22.2,69.7*,-12.4
COC(=O)c1ccccc1NC(=O)CCS(=O)(=O)c1ccc(Br)s1,-0.3,i,-0.3,-4.8,13.6
OCC[C@@H]1C[C@H](O)[C@@H](O)[C@]2(OCc3ccccc32)O1,x,i,x,-6.9,14.1
Cc1nc2[nH]c(=S)[nH]c(=O)c2nc1C,x,x,x,x,41.6*
O=c1[nH]cnc(CN2CCCCC2)c1O,x,x,x,x,12.6
CN1CCN(C2=C(Cl)C(=O)N(CCc3ccccc3)C2=O)CC1,0.1,i,-16.3,u,50.8*
CCOc1ccc2[nH]c(=O)c(CN(Cc3nnnn3Cc3ccco3)C3CCCCC3)cc2c1,0.1,+,-0.4,56.8*,28.9
Cn1c(N)c(C(=O)COC(=O)CCCOc2ccc(Cl)cc2Cl)c(=O)n(C)c1=O,1.0,i,2.1,-10.2,-1.2
COCCNC(=S)N/N=C(\C)c1ccccc1O,0.9,i,-1.9,6.5,43.6*
Cc1cccc(N=Cc2cc3c(cc2[N+](=O)[O-])OCO3)c1,0.5,+,6.2,61.6*,-9.2
SMILES,PERK inh,PABP FP inh,eIF4E 4G PPI,eIF4H inh,PABP1 MLLE inh
COc1cc(C=C(c2nc3ccccc3s2)c2nc3ccccc3s2)cc(OC)c1O,-0.6,+,2.1,52.3*,-31.0
COc1cc(C(=O)OCC(=O)Nc2ccc(F)cc2F)cc(OC)c1OC,-0.5,+,-1.4,72.3*,-3.3
COC(=O)c1ccc(-n2c(C)cc(C(=O)CSc3ccc(NC(C)=O)cc3)c2C)cc1,0.0,i,4.8,-5.3,29.4
COc1ccccc1NC(=S)NC1CC2CCC1C2 (centres undefined),1.0,i,-8.4,3.2,-25.7
CN(C)c1ccc(/C=N/NC(=O)c2ccn(C)n2)cc1,3.0*,i,0.7,4.4,-18.9
CCn1c(SCc2ccc(Cl)c(Cl)c2)nnc1C(C)NC(=O)c1ccc(OC)cc1 (centres undefined),1.1,+,8.9,+,-0.8
COc1ccccc1NC(=O)CN1CC(=O)Nc2ccccc21,0.3,+,-0.4,-9.1,-11.6
Cc1ccc2[nH]c(=O)c(CN(Cc3ccc4c(c3)OCO4)Cc3nnnn3Cc3ccco3)cc2c1,-0.4,i,-10.0,-10.0,-0.5
CCCc1cc(=O)oc2cc(C)c(CN3CCCC3)c(O)c12,0.5,+,-0.8,79.9*,-37.0
Cc1cc[n+](-c2[nH]c(=O)sc2/C=N/N=C(\[O-])c2ccccc2)cc1,0.1,+,6.0,72.8,39.5*
